Screening results (PubChem)
TDP1 cell noCPT = qHTS for Inhibitors of human tyrosyl-DNA phosphodiesterase 1 (TDP1): qHTS in cells in absence of CPT. DT40 Tdp1-/- hTDP1 cells, no CPT, ATP luminescence, 48 h. Potency, µM (top dose mostly 46.2 µM), for inactives: at the top dose activity change, negative = growth inhibition, usual class: inhibitors. 420,000 tested, 15% active. AID 686978, 2013; also: potency is read from the fitted curve at half-maximal effect; nearly all actives have a fitted effect of over 55% in size
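Stably hTDP1-transfected Tdp1-null chicken DT40 cells were treated with library compounds minus camptothecin and grown for at least 48 hr at 37 °C, after which cellular ATP was quantified by luminescence.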
IL1B secr inh = qHTS for Inhibitors of Inflammasome Signaling: IL-1-beta AlphaLISA Primary Screen. THP-1 LPS/ATP IL-1B secretion, AlphaLISA, 16 h; hits give low values. activity change, % at 57.5 µM. 360,000 tested, 4.7% active. AID 743279, 2014; in the data active = activity change below about -50%; inconclusive = mostly about -30% to -49%
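Secreted IL-1B measured by AlphaLISA bead assay after 16 h compound exposure of THP-1 cells; compounds (final up to 57.5 uM) added 1 h before LPS (250 ng/mL) and ATP (1.25 mM) stimulation; lower signal means less secretion.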
RORg inh = qHTS for inhibitors of ROR gamma transcriptional activity; Drosophila S2 Gal4-RORgamma UAS-luciferase reporter, 20 h; Potency, µM (top dose mostly 53.6 µM), without a hit: at the highest dose activity change, negative = inhibition, hits mostly inhibitors; 310,000 tested, 5.4% active; AID 2551, 2010; also: potency is read from the fitted curve at half-maximal effect; nearly all actives have a fitted effect of over 60% in size
Target sequence (P51450 whole entry, looked up, the tested form may be a part): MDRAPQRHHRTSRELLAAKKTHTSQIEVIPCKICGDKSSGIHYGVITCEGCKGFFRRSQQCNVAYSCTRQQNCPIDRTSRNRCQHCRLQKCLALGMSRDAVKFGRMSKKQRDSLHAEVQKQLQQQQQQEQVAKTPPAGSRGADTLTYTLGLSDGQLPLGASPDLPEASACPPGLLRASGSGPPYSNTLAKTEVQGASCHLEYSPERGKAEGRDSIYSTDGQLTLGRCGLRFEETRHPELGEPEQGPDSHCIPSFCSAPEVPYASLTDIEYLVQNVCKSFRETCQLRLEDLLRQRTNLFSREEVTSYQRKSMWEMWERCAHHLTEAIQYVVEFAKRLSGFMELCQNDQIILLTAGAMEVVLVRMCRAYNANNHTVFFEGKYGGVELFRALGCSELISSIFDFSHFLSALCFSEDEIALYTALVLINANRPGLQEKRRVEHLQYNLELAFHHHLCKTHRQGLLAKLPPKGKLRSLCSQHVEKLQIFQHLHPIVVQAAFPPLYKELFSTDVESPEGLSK
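Stable Schneider cell line, Gal4 DNA-binding domain fused to ROR gamma, UAS-luciferase. Cmpd 1 hr RT → CuSO4 700 uM final → 20 hr RT → luciferase reagent 10 min → luminescence.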
Gal4-VP16 FLuc = VP16 counterscreen qHTS for inhibitors of ROR gamma transcriptional activity. Drosophila S2 Gal4-VP16 UAS-luciferase, luminescence, 20 h. 310,000 tested, 3.5% active. Potency, µM (doses to about 53.6 µM), for the others: at the top dose activity, negative = inhibition, usual class: inhibitors. AID 2546, 2010;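 also: Gal4-VP16 expression switched on by copper sulfate through the metallothionein promoter; potency is read from the fitted curve at half-maximal effect; nearly all actives have a fitted effect of over 50% in size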
ELG1 DNA repair = qHTS screen for small molecules that inhibit ELG1-dependent DNA repair in human embryonic kidney (HEK293T) cells expressing luciferase-tagged ELG1; HEK293T ELG1-luciferase reporter, luminescence, 16 h; DNA damage induced by 5-fluorouridine; 330,000 tested, 2.3% active; Potency, µM (series often up to 46.1 µM), for inactives: top-dose activity change, negative = inhibition, most hits filed as inhibitors; also: potency is read from the fitted curve at half-maximal effect; nearly all actives have a fitted effect of over 55% in size
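5-Fluorouridine DNA damage + compound/DMSO, 2,000 cells/well, 16 h, 37 °C/5% CO2. ONE-Glo, 30 min RT, luminescence. Readout = decrease in reporter signal.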
TDP1 cell CPT = qHTS for Inhibitors of human tyrosyl-DNA phosphodiesterase 1 (TDP1): qHTS in cells in presence of CPT. 420,000 tested, 12% active. chicken DT40 Tdp1-/-;hTDP1 cells + 20 nM CPT, ATP luminescence, 48 h. Potency, µM (titrated, usually from 46.2 µM), for the others: top-dose activity change, negative = growth inhibition, most hits filed as inhibitors. AID 686979, 2013; also: potency is read from the fitted curve at half-maximal effect; nearly all actives have a fitted effect of over 55% in size
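Cell growth measured by CellTiter-Glo luminescence after a minimum 48 h, 37 C compound exposure with 20 nM CPT in Tdp1-knockout DT40 cells stably expressing hTDP1, seeded 400/well; qHTS titration format.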
Active calls of the source: *; u = inconclusive; x = no result shown; [ ] = another dose, or the depositor's remark. Compounds with a hit are over-represented: about 21% of the library has one in this group of screens. Unless noted, calls follow the shape of the dose curve; as a rule, active = well fitted curve in the direction sought with a large enough effect; inconclusive = small, poorly fitted or top-dose-only effect, or another doubt; inactive = no such curve, though single readings can be large; an effect the other way counts as inactive or inconclusive. % is scaled to controls: 0 for no effect and ±100 for the full control effect.

SMILES	TDP1 cell noCPT	IL1B secr inh	RORg inh	Gal4-VP16 FLuc	ELG1 DNA repair	TDP1 cell CPT
CCn1c(=O)c2c3c(sc2n2cnnc12)CCC3	-19%	4	0%	4%	3%	-26%
CCNCC(=O)N1c2ccccc2CCc2ccc(NC(=O)OC(C)C)cc21	16µM*	-66*	-7%[1.91 µM]	-4%	-1%	u
COc1ccc2[nH]c3c(c2c1)CCN1C(=O)C(CC(=O)NCCCn2ccnc2)C[C@H](C(=O)N2CCCCC2)[C@@]31CCc1ccccc1 (stereo partly specified)	u	-6	x	x	12%	u
Cc1cccc(N2C(=O)N3[C@H]4c5ccccc5OC[C@@H]4[C@@H](c4ccccc4)[C@@]3(C)C2=O)c1	u	8	x	x	-17%	-23%
CCNc1nc(NCC)nc(N/N=C/c2ccc(OC)cc2)n1	-26%	-30	11µM*	-25%	5%	-1%
CCc1ccc(C2NC(=S)NC3=C2C(=O)N(c2ccccc2OC)C(c2ccc(CC)cc2)N3)cc1 (stereo unspecified)	18µM*	-79*	u	2%	u	16µM*
O=C(O)CC(c1ccccc1)N1C(=O)c2ccccc2C1=O (stereo unspecified)	-23%	-10	x	x	x	1%
O=C1CN(CCN2CC(=O)NC(=O)C2)CC(=O)N1	7.1µM*	x	x	x	x	7.9µM*
COc1ccc(NC(=O)c2cc(C3CCCCN3C(=O)OCCF)on2)c(C)c1 (stereo unspecified)	u	13	x	x	x	u
COc1cccc(NC(=S)N(CCc2nc3cc(C)c(C)cc3[nH]2)Cc2cccnc2)c1	-71%	8	-23%	-1%	u	23µM*
COc1ccc(NC(=O)C2Cc3cc(S(=O)(=O)N4CCCCC4)ccc3N2C(C)=O)cc1Cl (stereo unspecified)	u	-2	21%	0%	-42%	u
CCN(c1cccc(C)c1)S(=O)(=O)c1cc(Br)cc2c1N(C(C)=O)C(C)C2 (stereo unspecified)	21µM*	x	x	x	x	23µM*
COc1ccc(-n2cnnc2SCC(=O)Nc2cccc(S(=O)(=O)N3CCCCC3)c2)cc1	u	-16	44%	0%	u	10%
CN(C(=O)C(=O)Nc1ccc2nc3n(c(=O)c2c1)CCCCC3)c1cccc(C(F)(F)F)c1	-1%	x	x	x	x	4%
Cc1c(C(=O)NC(C)(C)C)sc2ncnc(NCCN(C)C)c12	-20%	x	x	x	x	17%[9.04 µM]
Cc1ccc2nc(N3CCC(C(=O)N4CCN(c5cccc(C)c5C)CC4)CC3)[nH]c2c1	5.8µM*	x	x	x	x	2.9µM*
O=C(COc1ccc(-c2nnco2)cc1)Nc1ccc(F)c(Cl)c1	u	-9	x	x	-4%	-30%
COc1ccc(C(=O)Nc2cccc(-c3nnc(-c4ccco4)o3)c2)cc1	16µM*	-29	u	u	21µM*	18µM*
Cc1ccc(S(=O)(=O)N[C@@H]2COC(=O)C/C=C\[C@H](C)COC(=O)N[C@@H](C)C(=O)C/C=C\[C@H]2C)cc1	x	x	1%[10 µM]	0%[10 µM]	x	x
CC(=O)NCCNc1nc(NC(C)C)nc2cc(-c3ccccc3)sc12	u	x	x	x	x	23µM*
Cc1sc(NC(=O)c2c(F)cccc2F)nc1-c1ccccc1	u	-24	u	-8%	25%	11%
